# Where two headings read alike, the source gives them in different places.
# Assays:
# Details in all cases: n = 1
# IRAK4 = tested on: IRAK4
# ITK = tested on: ITK
# [1] = tested on: JAK1(JH1domain-catalytic)
# [2] = tested on: JAK1(JH2domain-pseudokinase)
# [3] = tested on: JAK2(JH1domain-catalytic)
# [4] = tested on: JAK3(JH1domain-catalytic)
# JNK1 = tested on: T1, JNK1
# T1 construct: gene MAPK8
# JNK2 = tested on: T2, JNK2
# T2 construct: gene MAPK9
# JNK3 = tested on: T3, JNK3
# T3 construct: gene MAPK10
# KIT-autoinhibited = tested on: KIT-autoinhibited
# KIT = tested on: KIT
# LATS1 = tested on: LATS1
# LATS2 = tested on: LATS2
# LCK = tested on: LCK
# LIMK1 = tested on: LIMK1
# LIMK2 = tested on: LIMK2
# LKB1 = tested on: T4, LKB1
# T4 construct: gene STK11
# LOK = tested on: T5, LOK
# T5 construct: gene STK10
# LRRK2 = tested on: LRRK2
# LTK = tested on: LTK
# [5] = concentration: 1 μM, replicates: in singlicate
# 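Also: KINOMEscan kinase panel screen.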
compound,measurement,setting,value
COc1ccccc1CNC(=O)c1cc(C(=O)c2ccccc2C)c[nH]1 [GSK364507],%Inh,IRAK4; [5],23%
same,%Inh,ITK; [5],16%
same,%Inh,[1]; [5],19%
same,%Inh,[2]; [5],0%
same,%Inh,[3]; [5],0%
same,%Inh,[4]; [5],0%
same,%Inh,JNK1; [5],45%
same,%Inh,JNK2; [5],9%
same,%Inh,JNK3; [5],16%
same,%Inh,KIT-autoinhibited; [5],0%
same,%Inh,KIT; [5],41%
same,%Inh,LATS1; [5],0%
same,%Inh,LATS2; [5],0%
same,%Inh,LCK; [5],12%
same,%Inh,LIMK1; [5],8%
same,%Inh,LIMK2; [5],5%
same,%Inh,LKB1; [5],0%
same,%Inh,LOK; [5],0%
same,%Inh,LRRK2; [5],0%
same,%Inh,LTK; [5],0%
CS(=O)(=O)c1ccc(-c2c(-c3ncn[nH]3)sc(N3CCOCC3)c2C#N)cc1,%Inh,IRAK4; [5],0%
same,%Inh,ITK; [5],6%
same,%Inh,[1]; [5],0%
same,%Inh,[2]; [5],56%
same,%Inh,[3]; [5],0%
same,%Inh,[4]; [5],2%
same,%Inh,JNK1; [5],25%
same,%Inh,JNK2; [5],0%
same,%Inh,JNK3; [5],0%
same,%Inh,KIT-autoinhibited; [5],49%
same,%Inh,KIT; [5],28%
same,%Inh,LATS1; [5],24%
same,%Inh,LATS2; [5],9%
same,%Inh,LCK; [5],8%
same,%Inh,LIMK1; [5],0%
same,%Inh,LIMK2; [5],3%
same,%Inh,LKB1; [5],0%
same,%Inh,LOK; [5],31%
same,%Inh,LRRK2; [5],0%
same,%Inh,LTK; [5],28%
O=C(O)COc1ncnc2cc(-c3ccc4[nH]ncc4c3)sc12,%Inh,IRAK4; [5],0%
same,%Inh,ITK; [5],0%
same,%Inh,[1]; [5],0%
same,%Inh,[2]; [5],44%
same,%Inh,[3]; [5],16%
same,%Inh,[4]; [5],46%
same,%Inh,JNK1; [5],30%
same,%Inh,JNK2; [5],21%
same,%Inh,JNK3; [5],15%
same,%Inh,KIT-autoinhibited; [5],30%
same,%Inh,KIT; [5],21%
same,%Inh,LATS1; [5],0%
same,%Inh,LATS2; [5],48%
same,%Inh,LCK; [5],0%
same,%Inh,LIMK1; [5],0%
same,%Inh,LIMK2; [5],0%
same,%Inh,LKB1; [5],0%
same,%Inh,LOK; [5],2%
same,%Inh,LRRK2; [5],0%
same,%Inh,LTK; [5],97.3%
COc1ccc(CNC(=O)NC2CCN(c3ccnc(Nc4cc(OC)c(OC)c(OC)c4)n3)C2)cc1 (stereo not shown) [GSK1379748],%Inh,IRAK4; [5],0%
same,%Inh,ITK; [5],7%
same,%Inh,[1]; [5],0%
same,%Inh,[2]; [5],0%
same,%Inh,[3]; [5],87%
same,%Inh,[4]; [5],0%
same,%Inh,JNK1; [5],0%
same,%Inh,JNK2; [5],0%
same,%Inh,JNK3; [5],0%
same,%Inh,KIT-autoinhibited; [5],0%
same,%Inh,KIT; [5],57%
same,%Inh,LATS1; [5],0%
same,%Inh,LATS2; [5],11%
same,%Inh,LCK; [5],7%
same,%Inh,LIMK1; [5],0%
same,%Inh,LIMK2; [5],0%
same,%Inh,LKB1; [5],12%
same,%Inh,LOK; [5],0%
same,%Inh,LRRK2; [5],0%
same,%Inh,LTK; [5],64%
COc1ccc(Nc2nccc(-c3cccc(NC(=O)c4cc5cc(F)ccc5[nH]4)c3)n2)cc1 [GSK1229782],%Inh,IRAK4; [5],3%
same,%Inh,ITK; [5],23%
same,%Inh,[1]; [5],34%
same,%Inh,[2]; [5],0%
same,%Inh,[3]; [5],10%
same,%Inh,[4]; [5],0%
same,%Inh,JNK1; [5],28%
same,%Inh,JNK2; [5],34%
same,%Inh,JNK3; [5],15%
same,%Inh,KIT-autoinhibited; [5],0%
same,%Inh,KIT; [5],57%
same,%Inh,LATS1; [5],5%
same,%Inh,LATS2; [5],6%
same,%Inh,LCK; [5],46%
same,%Inh,LIMK1; [5],0%
same,%Inh,LIMK2; [5],12%
same,%Inh,LKB1; [5],12%
same,%Inh,LOK; [5],0%
same,%Inh,LRRK2; [5],42%
same,%Inh,LTK; [5],19%
COC(=O)c1c(-c2ccccc2)c2cc(C(=O)O)ccc2c(=O)n1Cc1ccccc1,%Inh,IRAK4; [5],22%
same,%Inh,ITK; [5],5%
same,%Inh,[1]; [5],2%
same,%Inh,[2]; [5],0%
same,%Inh,[3]; [5],0%
same,%Inh,[4]; [5],0%
same,%Inh,JNK1; [5],0%
same,%Inh,JNK2; [5],0%
same,%Inh,JNK3; [5],0%
same,%Inh,KIT-autoinhibited; [5],0%
same,%Inh,KIT; [5],93.1%
same,%Inh,LATS1; [5],22%
same,%Inh,LATS2; [5],0%
same,%Inh,LCK; [5],0%
same,%Inh,LIMK1; [5],1%
same,%Inh,LIMK2; [5],0%
same,%Inh,LKB1; [5],0%
same,%Inh,LOK; [5],0%
same,%Inh,LRRK2; [5],0%
same,%Inh,LTK; [5],0%
Cc1csc(-c2nc(Nc3ccncc3)c3ccccc3n2)n1 [GW869640],%Inh,IRAK4; [5],0%
same,%Inh,ITK; [5],11%
same,%Inh,[1]; [5],0%
same,%Inh,[2]; [5],74%
same,%Inh,[3]; [5],53%
same,%Inh,[4]; [5],9%
same,%Inh,JNK1; [5],54%
same,%Inh,JNK2; [5],16%
same,%Inh,JNK3; [5],15%
same,%Inh,KIT-autoinhibited; [5],24%
same,%Inh,KIT; [5],12%
same,%Inh,LATS1; [5],19%
same,%Inh,LATS2; [5],20%
same,%Inh,LCK; [5],2%
same,%Inh,LIMK1; [5],15%
same,%Inh,LIMK2; [5],2%
same,%Inh,LKB1; [5],43%
same,%Inh,LOK; [5],40%
same,%Inh,LRRK2; [5],31%
same,%Inh,LTK; [5],18%
Cc1cccc(-c2nc(C)cc(Nc3ccncc3)n2)n1 [GSK257997],%Inh,IRAK4; [5],1%
same,%Inh,ITK; [5],12%
same,%Inh,[1]; [5],13%
same,%Inh,[2]; [5],0%
same,%Inh,[3]; [5],0%
same,%Inh,[4]; [5],0%
same,%Inh,JNK1; [5],4%
same,%Inh,JNK2; [5],43%
same,%Inh,JNK3; [5],32%
same,%Inh,KIT-autoinhibited; [5],0%
same,%Inh,KIT; [5],17%
same,%Inh,LATS1; [5],0%
same,%Inh,LATS2; [5],0%
same,%Inh,LCK; [5],34%
same,%Inh,LIMK1; [5],11%
same,%Inh,LIMK2; [5],19%
same,%Inh,LKB1; [5],8%
same,%Inh,LOK; [5],0%
same,%Inh,LRRK2; [5],0%
same,%Inh,LTK; [5],16%
COc1ccc(C2=C(Nc3cccc(C(=O)O)c3)C(=O)NC2=O)cc1 [SB-390765],%Inh,IRAK4; [5],0%
same,%Inh,ITK; [5],0%
same,%Inh,[1]; [5],0%
same,%Inh,[2]; [5],18%
same,%Inh,[3]; [5],12%
same,%Inh,[4]; [5],0%
same,%Inh,JNK1; [5],41%
same,%Inh,JNK2; [5],32%
same,%Inh,JNK3; [5],33%
same,%Inh,KIT-autoinhibited; [5],14%
same,%Inh,KIT; [5],6%
same,%Inh,LATS1; [5],26%
same,%Inh,LATS2; [5],20%
same,%Inh,LCK; [5],10%
same,%Inh,LIMK1; [5],100%
same,%Inh,LIMK2; [5],0%
same,%Inh,LKB1; [5],11%
same,%Inh,LOK; [5],28%
same,%Inh,LRRK2; [5],0%
same,%Inh,LTK; [5],11%
Cc1ccc(NC(=O)Nc2cccc(C(F)(F)F)c2)cc1 [GSK955403],%Inh,IRAK4; 1 µM,0%
same,%Inh,ITK; 1 µM,12%
same,%Inh,[1]; 1 µM,0%
same,%Inh,[2]; 1 µM,12%
same,%Inh,[3]; 1 µM,0%
same,%Inh,[4]; 1 µM,0%
same,%Inh,JNK1; 1 µM,58%
same,%Inh,JNK2; 1 µM,26%
same,%Inh,JNK3; 1 µM,46%
same,%Inh,KIT-autoinhibited; 1 µM,3%
same,%Inh,KIT; 1 µM,91.4%
same,%Inh,LATS1; 1 µM,0%
same,%Inh,LATS2; 1 µM,20%
same,%Inh,LCK; 1 µM,6%
same,%Inh,LIMK1; 1 µM,0%
same,%Inh,LIMK2; 1 µM,10%
same,%Inh,LKB1; 1 µM,16%
same,%Inh,LOK; 1 µM,0%
same,%Inh,LRRK2; 1 µM,0%
same,%Inh,LTK; 1 µM,0%
O=C(Nc1n[nH]c2nc(-c3nccs3)c(Br)cc12)C1CC1 [SB-742251],%Inh,IRAK4; [5],43%
same,%Inh,ITK; [5],13%
same,%Inh,[1]; [5],1%
same,%Inh,[2]; [5],21%
same,%Inh,[3]; [5],36%
same,%Inh,[4]; [5],0%
same,%Inh,JNK1; [5],41%
same,%Inh,JNK2; [5],16%
same,%Inh,JNK3; [5],16%
same,%Inh,KIT-autoinhibited; [5],0%
same,%Inh,KIT; [5],1%
same,%Inh,LATS1; [5],24%
same,%Inh,LATS2; [5],0%
same,%Inh,LCK; [5],0%
same,%Inh,LIMK1; [5],0%
same,%Inh,LIMK2; [5],0%
same,%Inh,LKB1; [5],0%
same,%Inh,LOK; [5],0%
same,%Inh,LRRK2; [5],32%
same,%Inh,LTK; [5],0%
